Source: article PMC12214610

molecular target: Large ribosomal subunit protein uL5 (UniProt P62399)

Listed as a hit, yes:
Small ribosomal subunit protein uS19, P0A7U3
Large ribosomal subunit protein bL31, P0A7M9
Large ribosomal subunit protein bL27, P0A7L8

molecular target: Small ribosomal subunit protein bS1 (UniProt P0AG67)

Listed as a hit, yes:
Small ribosomal subunit protein uS7, P02359
Small ribosomal subunit protein uS10, P0A7R5
Small ribosomal subunit protein uS9, P0A7X3
Small ribosomal subunit protein uS11, P0A7R9
